These results are taken from PubChem BioAssay (NCATS).

Each structure is given as a SMILES string. Several values for one entry are separate records, joined by “and”; a condition that tells them apart may be missing. Identical values can stand only once. Inconclusive results are not listed. Activity calls are given as the source filed them. Unless noted, calls come from the whole dose curve; as a rule, active = well fitted curve in the direction sought with a large enough effect; inconclusive = small, poorly fitted or top-dose-only effect, or another doubt; inactive = no such curve, though single readings can be large; an effect the other way counts as inactive or inconclusive.
Potency is the fitted concentration of half-maximal effect.

The nature of the first test: Primary qHTS to identify inhibitors of SARS-CoV-2 cell entry (AID 1645846; calls by dose curve; note: nearly all actives have a fitted effect of over 45% in size). Conditions: SARS-CoV-2 pseudovirus cell entry assay, luminescence; activity change, negative = inhibition: at 57.1 µM (top of the series) unless noted; series mostly up to 57.1 µM. The procedure, abridged:
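Data are normalized to wells receiving SARS-CoV-2-S pseudoparticles and those given bald particles. Entry signal was luciferase luminescence in stable hACE2 Expi293F cells, 48 hr post-infection, after 1 hr compound pretreatment.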
For orientation: qHTS replaces the single test concentration by a dilution series.
On to `CN(C)c1ccc(C(=C2C=CC(=[N+](C)C)C=C2)c2ccc(N(C)C)cc2)cc1`, for which the Potency was 2.24 µM (active) and 2.51 µM (active).

For `C[C@]12CCC(=O)C=C1[C@@H]1C[C@@H]1[C@H]1[C@@H]3[C@@H]4C[C@@H]4[C@@]4(CCC(=O)O4)[C@@]3(C)CC[C@@H]12`, the activity change, negative = inhibition was 0.82% and 2.72%.

Consider `C[C@@H]1O[C@@H](O[C@@H]2C=C3CC[C@@H]4[C@H](CC[C@]5(C)[C@@H](c6ccc(=O)oc6)CC[C@]45O)[C@@]3(C)CC2)[C@H](O)[C@H](O)[C@H]1O`, for which the activity change, negative = inhibition was -97.4%.

`N=C(N)c1ccc2cc(OC(=O)c3ccc(N=C(N)N)cc3)ccc2c1`: the compound was called inactive and the activity change, negative = inhibition was -3.1%.

Turning to `CN(C)c1ccc(C(=C2C=CC(=[N+](C)C)C=C2)c2ccccc2)cc1`, the Potency is 4.47 µM (active).

Consider `O=C(Nc1ccc([N+](=O)[O-])cc1Cl)c1cc(Cl)ccc1O`, for which the Potency is 2.51 µM (active) and 8.91 µM (active).

`N/C(=N\N=C\c1ccc(Cl)cc1)N/N=C/c1ccc(Cl)cc1`: the activity change, negative = inhibition was -80.5%.

`CN(C)CC/C=C1\c2ccccc2Sc2ccc(Cl)cc21`: the Potency is 20 µM (active).

On to `CC(C(=O)O)c1ccc2c(c1)Cc1cccnc1O2` (centres undefined), for which the activity change, negative = inhibition was -13.6%.

On to `C/C=C/c1ccc(OC)cc1`, for which the compound was classed as inactive.

On to `CCC(=O)Oc1ccc2c(c1)CC[C@@H]1[C@@H]2CC[C@@]2(C)[C@H]1C[C@@H](OC(=O)CC)[C@@H]2OC(=O)CC`, for which the call was inactive.

As for `NC1(c2ccc(-c3nc4ccn5c(=O)[nH]nc5c4cc3-c3ccccc3)cc2)CCC1`, the Potency is 8.91 µM (active).

Turning to `C1CCC(C(CC2CCCCN2)C2CCCCC2)CC1` (centres undefined), the Potency is 12.6 µM (active) and 17.8 µM (active).

As for `NS(=O)(=O)c1ccc(N2CCCCS2(=O)=O)cc1`, the compound was classed as inactive.

As for `C[C@@H]1C[C@@H]([C@H](O)CC2CC(=O)NC(=O)C2)C(=O)[C@@H](C)C1`, the Potency was 2.51 µM (active).

With `CCCCc1ccc2nc(NC(=O)OC)[nH]c2c1`, the activity change, negative = inhibition was -63.3%.

On to `[O-][n+]1ccccc1SSc1cccc[n+]1[O-]`, for which the activity change, negative = inhibition was -95.2% [at 27.1 µM].

For the compound `COc1ccc2c(c1)c(CC(=O)O)c(C)n2C(=O)c1ccc(Cl)cc1`, the outcome was inactive.

Take `CC(=O)Oc1ccc2c(c1)CC[C@@H]1[C@@H]2CC[C@]2(C)[C@@H](O)CC[C@@H]12`: the activity change, negative = inhibition was -11%.

The nature of another test: Primary qHTS for inhibitors of nuclear receptor binding SET domain protein 2 (NSD2) in an isogenic RCH-ACV NSD2 p.E1099K mutant (9B) (AID 1645876). For activity change, negative = viability loss: % is set by controls: 0 for no effect and ±100 for the full control effect. Note: nearly all actives have a fitted effect of over 70% in size. Conditions: RCH-ACV NSD2 E1099K (9B) viability, CellTiter-Glo, 72 h; series mostly up to 44.9 µM; activity change, negative = viability loss: at the top concentration.
With `Nc1ccc(Cl)cc1C(=O)c1ccccc1F`, the “activity change, negative = viability loss” value is -14.5% (inactive).

Take `CCC(OC(C)=O)C(CC(C)NC)(c1ccccc1)c1ccccc1` (centres undefined): the Potency was 24.6 µM (active).

In the case of `Oc1ccc2[nH]cc(CCCCN3CC=C(c4ccccc4)CC3)c2c1`, the Potency is 7.5 µM (active).

Consider `Clc1ccc(CSC(Cn2ccnc2)c2ccc(Cl)cc2Cl)cc1` (centres undefined), for which the Potency was 5.96 µM (active).

`C[C@@H]1O[C@@H](O[C@@H]2C=C3CC[C@@H]4[C@H](CC[C@]5(C)[C@@H](c6ccc(=O)oc6)CC[C@]45O)[C@@]3(C)CC2)[C@H](O)[C@H](O)[C@H]1O`: the Potency was 10.5 nM (active) and 4.7 nM (active).

`CC(C)NCC(O)c1ccc(N)c(C#N)c1` (centres undefined): the “activity change, negative = viability loss” value was 8.48% (inactive).

In the case of `CN1C(=O)CN=C(c2ccccc2)c2cc(Cl)ccc21`, the result was inactive.

On to `CCCCCCCCCCCC[N+](C)(C)CCOc1ccccc1`, for which the Potency was 1.33 µM (active).

For `C[C@]12Cc3nonc3C[C@@H]1CC[C@@H]1[C@@H]2CC[C@@]2(C)[C@H]1CC[C@]2(C)O`, the Potency was 21.1 µM (active).

For the compound `COc1ccc2c(C(=O)c3ccc(Cl)cc3)c(C)n(CC(=O)O)c2c1`, the compound was classed as inactive.

For the compound `C[C@@H]1C[C@@H]([C@H](O)CC2CC(=O)NC(=O)C2)C(=O)[C@@H](C)C1`, the Potency is 211 nM (active) and 296 nM (active).

Regarding `CC[n+]1c(-c2ccccc2)c2cc(N)ccc2c2ccc(N)cc21`, the Potency is 5.96 µM (active).

On to `CCC1(c2ccccc2)CCC(=O)NC1=O` (centres undefined), for which the “activity change, negative = viability loss” value was 6.78% (inactive).

As for `Cc1ncc2n1-c1ccc(Cl)cc1C(c1ccccc1F)=NC2`, the Potency is 23.7 µM (active).

As for `O=C(CBr)Nc1ccc(Cl)cc1C(=O)c1ccccc1F`, the “activity change, negative = viability loss” value was -10.3% (inactive).

`CC[C@H](O)C(C[C@H](C)N(C)C)(c1ccccc1)c1ccccc1`: the “activity change, negative = viability loss” value is 5.77% [at 91.9 µM] (inactive).

Take `C[C@H](CN1CCOCC1)C(C(=O)N1CCCC1)(c1ccccc1)c1ccccc1`: the “activity change, negative = viability loss” value was 9.74% [at 155 µM] (inactive).

For the compound `O=C(CCl)c1ccc(Cl)cc1Cl`, the “activity change, negative = viability loss” value was -16.8% (inactive).

A further test can be described thus: Primary qHTS for inhibitors of nuclear receptor binding SET domain protein 2 (NSD2) in an RCH-ACV wild type WT cells (2C) (AID 1645877). For activity change, negative = cell killing: % is set by controls: 0 for no effect and ±100 for the full control effect. Note: nearly all actives have a fitted effect of over 70% in size. Conditions: RCH-ACV (leukaemia line) NSD2 WT (2C) viability, CellTiter-Glo, 72 h; series mostly up to 44.9 µM; activity change, negative = cell killing: at the top concentration.
For `CCC(OC(C)=O)C(CC(C)NC)(c1ccccc1)c1ccccc1` (centres undefined), the Potency was 19.5 µM (active).

`Oc1ccc2[nH]cc(CCCCN3CC=C(c4ccccc4)CC3)c2c1`: the Potency was 7.5 µM (active).

With `Clc1ccc(CSC(Cn2ccnc2)c2ccc(Cl)cc2Cl)cc1` (centres undefined), the Potency is 5.96 µM (active).

Turning to `C[C@@H]1O[C@@H](O[C@@H]2C=C3CC[C@@H]4[C@H](CC[C@]5(C)[C@@H](c6ccc(=O)oc6)CC[C@]45O)[C@@]3(C)CC2)[C@H](O)[C@H](O)[C@H]1O`, the Potency was 13.2 nM (active) and 7.5 nM (active).

Consider `CC(C)NCC(O)c1ccc(N)c(C#N)c1` (centres undefined), for which the “activity change, negative = cell killing” value was 6.09% (inactive).

Turning to `CN1C(=O)CN=C(c2ccccc2)c2cc(Cl)ccc21`, the “activity change, negative = cell killing” value is -4.23% (inactive).

`COc1ccc2c(C(=O)c3ccc(Cl)cc3)c(C)n(CC(=O)O)c2c1`: the “activity change, negative = cell killing” value was -13.7% (inactive).

In the case of `CCC1(c2ccccc2)CCC(=O)NC1=O` (centres undefined), the “activity change, negative = cell killing” value was -9.85% (inactive).

Turning to `Cc1ncc2n1-c1ccc(Cl)cc1C(c1ccccc1F)=NC2`, the Potency was 13.3 µM (active).

For `O=C(CBr)Nc1ccc(Cl)cc1C(=O)c1ccccc1F`, the “activity change, negative = cell killing” value is -0.629% (inactive).

As for `O=C(CCl)c1ccc(Cl)cc1Cl`, the “activity change, negative = cell killing” value was -24.6% (inactive).
